Results: PubChem BioAssay (Tox21)
Records with an inconclusive call do not appear. Activity calls are given as the source filed them. Unless noted, the call rests on the fitted dose curve.

Legend:
[1] = Nuclear factor erythroid 2-related factor 2/antioxidant responsive element (Nrf2/ARE) small molecule agonists: qHTS cell viability counter screen in human keratinocytes (AID 1919968; active means well fitted curve in the direction sought with a large enough effect in the repeat runs; an effect the other way counts as inactive or inconclusive; further: nearly all actives have a fitted effect of over 55% in size)
Procedure, shortened: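 In human HaCaT keratinocytes stably expressing an ARE-driven luciferase, compound exposure lasted 23 h at 37 C under 5% CO2. Viable cells are quantified with a protease-based fluorogenic reagent (CellTiter-Fluor) read 1 h after addition.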

[2] = Nuclear factor erythroid 2-related factor 2/antioxidant responsive element (Nrf2/ARE) small molecule agonists: luciferase reporter gene qHTS assay in human keratinocytes (AID 1919969); further: nearly all actives have a fitted effect of over 35% in size; further: potency means the concentration at half of the fitted maximal effect
[3] = target: Gonadotropin-releasing hormone receptor (Homo sapiens) (UniProt P30968); assay: Human gonadotropin-releasing hormone receptor (GnRHR) small molecule agonists, calcium flux assay in GnRHR-HEK293 cells (AID 1920063); further: nearly all actives have a fitted effect of over 35% in size
Procedure, shortened: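 Intracellular calcium rise is the read-out: engineered human GnRHR HEK293 cells, dye-loaded, are exposed to DMSO-dissolved compounds and fluorescence at Ex/Em 480/540 is tracked for 3 min.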

[4] = target: KiSS-1 receptor (Homo sapiens) (UniProt Q969F8); assay: Human kisspeptin (KISS1R) small molecule agonists, calcium flux assay in KISS1R-HEK293 cells (AID 1920064; active means well fitted curve in the direction sought with a large enough effect in the repeat runs; an effect the other way counts as inactive or inconclusive)
Procedure, shortened: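 Concentration-response testing used 15 concentrations in triplicate on human KISS1R-expressing HEK293 cells. Calcium-dependent fluorescence (Ex/Em 480/540) was followed kinetically for 3 min after compound transfer.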

[5] = G protein-coupled receptor (GPCR) small molecule agonists, calcium flux assay: HEK293 wild type cell line counter screen (AID 1920065)
Procedure, shortened: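 Fluorescence intensity signals activation. After overnight (18 h) culture and a 1 h calcium dye load at 37 C, compounds are added by pin tool and the plate read at 480/540 nm for 3 min in 1 s steps.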

[6] = p53 small molecule agonists, cell-based qHTS assay with human liver microsomes: qHTS cell viability counter screen (AID 1963579); further: nearly all actives have a fitted effect of over 45% in size
Procedure, shortened: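 Luminescent CellTiter-Glo read-out, 30 min at room temperature, gauged cytotoxicity in p53RE-bla cells exposed 16 h at 37 C to DMSO-dissolved compounds with metabolic activation by human liver microsomes and NADPH, each 0.5 mg/mL final.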

[7] = p53 small molecule agonists, cell-based qHTS assay with rat liver microsomes: qHTS cell viability counter screen (AID 1963580); further: nearly all actives have a fitted effect of over 45% in size
Procedure, shortened: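 Counter screen for cytotoxicity under metabolic activation: rat liver microsomes and NADPH, 0.5 mg/mL final each, added with compounds to p53RE-bla HCT-116 cells; 16 h at 37 C, then ATP luminescence read.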

[8] = p53 small molecule agonists, cell-based qHTS assay: qHTS cell viability counter screen (AID 1963581); further: nearly all actives have a fitted effect of over 45% in size
Procedure, shortened: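 Luminescence from CellTiter-Glo, reflecting ATP content, serves as the cytotoxicity measure; it is taken after the 2 h reporter substrate step in HCT-116 p53RE-bla cells dosed for 16 h at 37 C.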

[9] = target: 5-hydroxytryptamine receptor 2A (Homo sapiens) (UniProt P28223); assay: 5-hydroxytryptamine receptor 2A (HTR2A) small molecule antagonists, cell-based qHTS assay (AID 1963586); further: nearly all actives have a fitted effect of over 45% in size
Procedure, shortened: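 CHO cells stably expressing human HTR2A were plated for 18 h at 37 C, then loaded with calcium dye for 1 h. Compounds were preincubated 5 min at room temperature before DOI (4 nM solution) was added. Kinetic fluorescence was read for 3 min.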

[10] = target: 5-hydroxytryptamine receptor 2A (Homo sapiens) (UniProt P28223); assay: 5-hydroxytryptamine receptor 2A (HTR2A) small molecule agonists, cell-based qHTS assay (AID 1963587); further: nearly all actives have a fitted effect of over 30% in size
Procedure, shortened: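 HTR2A-CHO cells, plated 18 h at 37 C/5% CO2, dye-loaded 1 h at 37 C; compounds in DMSO added by pin tool (agonist mode). Intracellular calcium flux read as kinetic fluorescence on FDSS over 2 min at 1 s intervals.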

[11] = target: Muscarinic acetylcholine receptor M1 (Homo sapiens) (UniProt P11229); assay: Cholinergic receptor muscarinic 1 (CHRM1) small molecule agonists, cell-based qHTS assay (AID 1963589); further: nearly all actives have a fitted effect of over 35% in size
Procedure, shortened: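 Fluorescent calcium dye reports M1 activation in stably transfected CHO cells. Compounds, 15 concentrations, added after 1 h dye loading at 37 C; kinetic reading at 1 sec intervals.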

[12] = target: D(2) dopamine receptor (Homo sapiens) (UniProt P14416); assay: Dopamine D2 receptor (DRD2) small molecule agonists, cell-based qHTS assay (AID 1963594); further: nearly all actives have a fitted effect of over 35% in size
Procedure, shortened: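 HEK293 cells stably expressing DRD2 were cultured 24 h at 37 C, then given Ro20-1724 (0.1 mM final) and compounds for 10 min at room temperature. NKH477 (200nM) was then added for 30 min. cAMP was read by HTRF.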

[13] = target: D(2) dopamine receptor (Homo sapiens) (UniProt P14416); assay: Dopamine D2 receptor (DRD2) small molecule antagonists, cell-based qHTS assay (AID 1963595; active means well fitted inhibition curve with a large enough effect in the signal ratio in the repeat runs, with a control signal flat; the % refers to the signal ratio)
Procedure, shortened: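 HEK293 cells stably expressing DRD2, preincubated with 0.1 mM Ro20-1724 and compounds 10 min, were stimulated with 200 nM NKH477 plus 12 nM quinpirole for 30 min at room temperature; cAMP measured by HTRF (665/620 nm).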

[14] = cAMP Responsive Elements (CRE) small molecule agonists, cell-based qHTS assay (AID 1963590)
Procedure, shortened: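 Compound exposure lasted 3 h at 37 C/5% CO2 in CRE-bla HEK 293T cells grown in assay medium with 10% dialyzed FBS and 25 mM HEPES. Reporter signal came from LiveBLAzer B/G FRET substrate, 2 h, room temperature.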

[15] = cAMP Responsive Elements (CRE) small molecule antagonists, cell-based qHTS assay (AID 1963591; active means well fitted inhibition curve with a large enough effect in the signal ratio in the repeat runs, not every such curve was filed as active; the % refers to the signal ratio)
Procedure, shortened: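 Stimulation used NKH477 at a final 0.25 uM for 3 h in compound-treated CRE-bla HEK293T cells, seeded 18 h beforehand. Reporter activity was measured with LiveBLAzer B/G FRET substrate after 2 h at room temperature.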

[16] = target: Beta-2 adrenergic receptor (Homo sapiens) (UniProt P07550); assay: Adrenergic beta2 receptor (ADRB2) small molecule antagonists, cell-based qHTS assay (AID 1963592); further: series mostly up to about 92 µM; nearly all actives have a fitted effect of over 50% in size
Procedure, shortened: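 Assay format: CHO-ADRB2 cells, 18-20hr seeding at 37C/5% CO2, then compound plus 1nM isoproterenol agonist mix for 0.5hr RT. Homogeneous time-resolved fluorescence cAMP detection after 1hr, expressed as 665/615 nm ratio.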

[17] = target: Beta-2 adrenergic receptor (Homo sapiens) (UniProt P07550); assay: Adrenergic beta2 receptor (ADRB2) small molecule agonists, cell-based qHTS assay (AID 1963593);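 further: CHO cells stably overexpressing human ADRB2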
Procedure, shortened: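 CHO cells stably over-expressing ADRB2 were plated overnight at 37C, then dosed with compounds plus a stimulation mix containing 100uM IBMX and 25uM Ro-20-1724 for 0.5hr at room temperature. cAMP was measured by HTRF competition, 1hr.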

[18] = target: Muscarinic acetylcholine receptor M1 (Homo sapiens) (UniProt P11229); assay: Cholinergic receptor muscarinic 1 (CHRM1) small molecule antagonists, cell-based qHTS assay (AID 1963588); further: nearly all actives have a fitted effect of over 40% in size
Procedure, shortened: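 Compounds were tested at 15 concentrations in three independent runs. Dye-loaded CHRM1-CHO cells were exposed 5 min at room temperature before stimulation by acetylcholine added at 50nM. Intracellular calcium was read kinetically on FDSS for 3 min.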
On the % scale 0 is the no-effect control and ±100 the full control effect.

Gonadotropin-releasing hormone receptor (Homo sapiens), sequence (P30968 whole entry, looked up): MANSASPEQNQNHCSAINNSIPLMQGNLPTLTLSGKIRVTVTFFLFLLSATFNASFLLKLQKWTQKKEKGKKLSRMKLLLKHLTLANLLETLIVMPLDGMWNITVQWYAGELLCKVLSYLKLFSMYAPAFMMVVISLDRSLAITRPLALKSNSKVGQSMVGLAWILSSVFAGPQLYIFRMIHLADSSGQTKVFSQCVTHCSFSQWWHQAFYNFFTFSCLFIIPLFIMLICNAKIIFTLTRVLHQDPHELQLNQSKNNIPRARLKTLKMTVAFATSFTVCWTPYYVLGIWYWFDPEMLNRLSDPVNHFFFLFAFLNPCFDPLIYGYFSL
Beta-2 adrenergic receptor (Homo sapiens), sequence (P07550 whole entry, looked up): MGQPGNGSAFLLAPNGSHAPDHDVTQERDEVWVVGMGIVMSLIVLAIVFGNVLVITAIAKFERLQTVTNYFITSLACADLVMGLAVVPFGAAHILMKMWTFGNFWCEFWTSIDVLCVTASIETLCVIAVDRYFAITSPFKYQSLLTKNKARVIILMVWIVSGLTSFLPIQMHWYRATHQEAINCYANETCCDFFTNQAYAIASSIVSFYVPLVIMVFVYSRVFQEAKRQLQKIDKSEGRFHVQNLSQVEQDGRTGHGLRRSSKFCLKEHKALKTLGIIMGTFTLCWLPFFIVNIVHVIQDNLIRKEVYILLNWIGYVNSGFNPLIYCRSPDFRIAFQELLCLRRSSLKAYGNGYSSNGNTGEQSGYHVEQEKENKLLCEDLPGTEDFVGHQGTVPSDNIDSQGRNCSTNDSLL
Muscarinic acetylcholine receptor M1 (Homo sapiens), sequence (P11229 whole entry, looked up): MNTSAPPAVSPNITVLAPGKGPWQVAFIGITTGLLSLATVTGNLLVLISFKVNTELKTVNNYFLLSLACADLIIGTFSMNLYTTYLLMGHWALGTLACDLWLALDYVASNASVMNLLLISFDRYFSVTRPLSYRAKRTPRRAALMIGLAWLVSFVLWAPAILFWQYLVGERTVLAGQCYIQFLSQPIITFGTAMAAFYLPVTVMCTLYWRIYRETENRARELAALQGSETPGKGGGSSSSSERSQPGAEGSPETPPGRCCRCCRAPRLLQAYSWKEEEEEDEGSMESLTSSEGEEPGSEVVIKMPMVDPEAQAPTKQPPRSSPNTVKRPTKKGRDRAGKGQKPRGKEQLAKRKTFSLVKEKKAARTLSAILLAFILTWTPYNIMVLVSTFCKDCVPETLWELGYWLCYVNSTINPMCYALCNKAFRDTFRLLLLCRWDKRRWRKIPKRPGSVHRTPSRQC
5-hydroxytryptamine receptor 2A (Homo sapiens), sequence (P28223 whole entry, looked up): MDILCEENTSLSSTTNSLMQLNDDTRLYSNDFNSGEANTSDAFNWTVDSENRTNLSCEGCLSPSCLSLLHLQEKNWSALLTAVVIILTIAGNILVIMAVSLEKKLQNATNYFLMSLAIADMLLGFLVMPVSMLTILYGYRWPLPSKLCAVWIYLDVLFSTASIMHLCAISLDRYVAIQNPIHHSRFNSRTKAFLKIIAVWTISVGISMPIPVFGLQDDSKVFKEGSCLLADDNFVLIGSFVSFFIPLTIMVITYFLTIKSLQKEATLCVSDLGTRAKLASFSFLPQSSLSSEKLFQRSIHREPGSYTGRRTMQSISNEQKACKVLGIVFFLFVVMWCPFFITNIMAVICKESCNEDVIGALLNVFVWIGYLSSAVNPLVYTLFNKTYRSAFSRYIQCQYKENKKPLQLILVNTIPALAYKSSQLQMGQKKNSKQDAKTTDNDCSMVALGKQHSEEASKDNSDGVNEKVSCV
D(2) dopamine receptor (Homo sapiens), sequence (P14416 whole entry, looked up): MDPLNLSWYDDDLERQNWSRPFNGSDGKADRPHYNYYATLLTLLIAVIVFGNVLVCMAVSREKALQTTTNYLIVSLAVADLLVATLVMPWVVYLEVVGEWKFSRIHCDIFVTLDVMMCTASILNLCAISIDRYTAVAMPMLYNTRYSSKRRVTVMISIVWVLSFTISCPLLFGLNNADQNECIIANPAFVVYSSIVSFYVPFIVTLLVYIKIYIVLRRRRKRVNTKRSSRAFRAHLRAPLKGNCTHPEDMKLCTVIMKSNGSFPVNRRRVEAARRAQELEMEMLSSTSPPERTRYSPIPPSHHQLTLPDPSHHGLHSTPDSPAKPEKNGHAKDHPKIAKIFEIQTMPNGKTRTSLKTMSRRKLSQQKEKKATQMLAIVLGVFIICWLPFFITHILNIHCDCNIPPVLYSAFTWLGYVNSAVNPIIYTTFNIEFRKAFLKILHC
KiSS-1 receptor (Homo sapiens), sequence (Q969F8 whole entry, looked up): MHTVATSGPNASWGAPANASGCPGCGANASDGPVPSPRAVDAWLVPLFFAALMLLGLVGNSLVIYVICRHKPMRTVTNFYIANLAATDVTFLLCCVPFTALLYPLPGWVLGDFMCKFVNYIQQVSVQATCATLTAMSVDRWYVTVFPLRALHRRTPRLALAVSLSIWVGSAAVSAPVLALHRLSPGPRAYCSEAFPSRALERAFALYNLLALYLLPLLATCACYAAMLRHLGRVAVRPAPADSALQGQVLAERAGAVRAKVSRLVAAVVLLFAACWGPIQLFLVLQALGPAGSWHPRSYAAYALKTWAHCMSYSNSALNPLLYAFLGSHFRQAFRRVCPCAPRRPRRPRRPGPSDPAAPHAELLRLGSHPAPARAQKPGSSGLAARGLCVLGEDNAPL

CCOP(=S)(OCC)SC(CCl)N1C(=O)c2ccccc2C1=O (stereo not given)
active: Potency [2] 30.6 µM
inactive: Potency [1] | Potency [3] | Potency [4] | Potency [5] | Potency [6] | Potency [7] | Potency [8] | Potency [9] | Potency [10] | Potency [11] | Potency [12] | Potency [13]

CC(C)O.CC(C)O.OCCN(CCO)CCO.OCCN(CCO)CCO.[Ti]
inactive: Potency [1] | Potency [2] | Potency [3] | Potency [4] | Potency [5] | Potency [6] | Potency [7] | Potency [8] | Potency [9] | Potency [10] | Potency [11] | Potency [14] | Potency [15] | Potency [16] | Potency [17] | Potency [12] | Potency [13]

CN(C)CCN(C)C
inactive: Potency [1] | Potency [2] | Potency [3] | Potency [4] | Potency [5] | Potency [6] | Potency [7] | Potency [8] | Potency [10] | Potency [18] | Potency [11] | Potency [14] | Potency [15] | Potency [16] | Potency [17] | Potency [12]

CC(C)[C@]12CC(=O)[C@H](C)[C@H]1C2
inactive: Potency [1] | Potency [2] | Potency [3] | Potency [4] | Potency [5] | Potency [6] | Potency [7] | Potency [8] | Potency [9] | Potency [10] | Potency [16] | Potency [17] | Potency [12] | Potency [13]

CN(N=O)c1ccc([N+](=O)[O-])cc1
inactive: Potency [1] | Potency [2] | Potency [3] | Potency [4] | Potency [5] | Potency [6] | Potency [7] | Potency [8] | Potency [9] | Potency [10] | Potency [18] | Potency [11] | Potency [16] | Potency [12] | Potency [13]

Nc1c(Br)cc(Br)c2c1C(=O)c1ccccc1C2=O
inactive: activity change, negative = cytotoxicity [1] -10.3% [at 19 µM] | activity, positive = activation [2] 4.98% [at 19 µM] | activity change [3] 1.8% [at 11.8 µM, active compounds read high] | activation [4] 7.67% [at 15.8 µM] | activation [5] 0.165% [at 11.8 µM] | activity change, negative = cytotoxicity [6] 2.22% [at 13.5 µM] | activity change, negative = cytotoxicity [7] -8.42% [at 13.5 µM] | activity change, negative = cytotoxicity [8] 13.4% [at 13.5 µM] | activation [10] -1.81% [at 15.9 µM] | activity, negative = inhibition [18] -4.93% [at 12.6 µM] | activation [11] -0.118% [at 15.8 µM] | activation [14] -1.39% [at 19 µM] | activity change, negative = inhibition [16] 17.4% [at 19 µM] | activation [12] -0.116% [at 19 µM] | activity change, negative = inhibition [13] 9% [at 18.9 µM]

CC1(C)COP(Oc2ccccc2)OC1
inactive: Potency [1] | Potency [2] | Potency [3] | Potency [4] | Potency [5] | Potency [6] | Potency [7] | Potency [8] | Potency [9] | Potency [10] | Potency [18] | Potency [11] | Potency [16] | Potency [13]

Cc1ccc(S(=O)(=O)N[C@@H](CCCCN)C(=O)CCl)cc1
inactive: Potency [1] | Potency [2] | Potency [3] | Potency [4] | Potency [5] | Potency [6] | Potency [7] | Potency [8] | Potency [10] | Potency [18] | Potency [11] | Potency [14] | Potency [15] | Potency [16] | Potency [12] | Potency [13]
